Screening data deposited in PubChem by National Center for Advancing Translational Sciences (NCATS).
An excerpt weighted towards active compounds, which were near 1.2% of everything screened.
KAT2A inh: blocks human GCN5L2 histone acetyltransferase | 390,000 tested, 0.21% active | Q92830 | Potency, µM (highest dose often 58.9 µM), inactives show top-dose activity change, negative = inhibition, actives largely listed as inhibitors | AID 504327 | GCN5L2 HAT assay, ThioGlo1 CoA-SH fluorescence; note: potency is the fitted concentration of half-maximal effect
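Free CoA generated was detected with ThioGlo1 (50uM) fluorescence at Ex340nm/Em540nm, read immediately and after 20 min at room temperature. Enzyme, 20 nM in HEPES pH 7.5 buffer, saw compounds 15 min before adding 75uM H3(1-25) peptide and 70uM acetyl-CoA.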
PI4K2A inh: PI4K2A (human) kinase inhibition | Q9BTU6 | purified PI4K2A, ADP-Glo luminescence, 1 h; stronger effect = lower value | activity change, negative = inhibition, % at 76.9 µM | 420,000 tested, 0.13% active; in the data active = activity change below about -50%; inconclusive = mostly about -30% to -49%;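 note: -100% = wells without enzyme as full effect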
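Compounds are screened against recombinant PI4K2A using PI as substrate and ATP, the latter dispensed at 300 microM. Reactions run one hour at ambient temperature before ADP-Glo detection; full inhibition defined by wells lacking enzyme.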
Pin1 inhibitor: blocks the human prolyl isomerase Pin1; Pin1 FP peptide displacement, HiFluor488, 10 min; Potency, µM (top dose mostly 115 µM), for inactives: top-dose activity, negative = inhibition, hits mostly inhibitors; 390,000 tested, 0.009% active; active = well fitted inhibition curve with a large enough effect in the polarisation, with a control signal flat, not every such curve was filed as active; inconclusive = small, poorly fitted or top-dose-only effect, or effect the other way, or a change in a side signal; inactive = no such curve, though single readings can be large or run the other way; the % refers to the polarisation; note: potency is the fitted concentration of half-maximal effect
Target sequence (Q13526 whole entry, looked up): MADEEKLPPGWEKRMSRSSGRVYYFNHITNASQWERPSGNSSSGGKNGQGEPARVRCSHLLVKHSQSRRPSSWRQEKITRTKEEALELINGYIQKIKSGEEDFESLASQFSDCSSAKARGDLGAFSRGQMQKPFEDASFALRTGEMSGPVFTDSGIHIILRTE
PGK inhibitor: T. brucei PGK inhibition | Potency, µM (top dose mostly 57.5 µM), for the others: at the highest dose activity change, negative = inhibition, hits mostly inhibitors | PGK/GAPDH coupled, Kinase-Glo luminescence, 60 min | AID 602233 | P07378 | 380,000 tested, 0.043% active; note: potency is the fitted concentration of half-maximal effect; nearly all actives have a fitted effect of over 60% in size
Target sequence (P07378 whole entry, looked up): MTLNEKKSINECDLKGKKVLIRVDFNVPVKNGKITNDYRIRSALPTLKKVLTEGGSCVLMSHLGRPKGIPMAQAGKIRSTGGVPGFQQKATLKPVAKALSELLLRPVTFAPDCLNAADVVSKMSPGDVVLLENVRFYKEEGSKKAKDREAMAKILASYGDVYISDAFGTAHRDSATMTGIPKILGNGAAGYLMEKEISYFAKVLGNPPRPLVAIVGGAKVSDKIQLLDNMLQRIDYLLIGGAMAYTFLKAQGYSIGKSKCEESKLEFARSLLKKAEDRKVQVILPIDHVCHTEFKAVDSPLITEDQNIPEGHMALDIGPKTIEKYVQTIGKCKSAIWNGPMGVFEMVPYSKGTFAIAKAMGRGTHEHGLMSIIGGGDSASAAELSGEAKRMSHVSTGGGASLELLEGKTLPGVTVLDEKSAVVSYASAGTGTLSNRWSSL
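Recombinant glycosomal PGK reaction used 1,3-bisphosphoglycerate generated in-well by GAPDH (100nM final) in 100mM TEA pH 7.6, 5mM MgCl2, 0.01% Tween-20. After 60 minutes at room temperature, ATP was read by Kinase-Glo Plus luminescence end-point.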
PI5P4Ka inh: blocks human PI5P4K alpha kinase activity | 330,000 tested, 1.2% active | max response, % | PI5P4Kalpha enzyme, ADP-Glo luminescence, 60 min; stronger effect = lower value | AID 652105; active = max response of -50% or lower; inconclusive = between -30% and -50%; inactive = -30% or higher; note: value at the top dose of about 77 µM
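PI5P4Kalpha ADP-Glo assay; 5 microM ATP final; 60 min RT reaction; HEPES pH 7.4/EGTA/CHAPS, 5% DMSO; controls lacking substrate or enzyme; luminescent end-point.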
GoLoco inh red: RGS12 GoLoco-Gai1 interaction inhibition | P63096 | Gai1:RGS12 GoLoco peptide FP, rhodamine, 10 min | Potency, µM (series often up to 61.6 µM), for the others: at the highest dose activity, negative = inhibition, hits mostly inhibitors | 230,000 tested, 0.44% active; active = well fitted inhibition curve with a large enough effect, not every such curve was filed as active; inactive = no such curve, though single readings can be large or run the other way; note: potency is the fitted concentration of half-maximal effect; nearly all actives have a fitted effect of over 30% in size
Starred values were filed as active, the others as inactive; i = inactive; ? = inconclusive; / = no result given. Unless noted, calls come from the whole dose curve; as a rule, active = well fitted curve in the direction sought with a large enough effect; inconclusive = small, poorly fitted or top-dose-only effect, or another doubt; inactive = no such curve, though single readings can be large; an effect the other way counts as inactive or inconclusive. Unless noted, % is set by controls: 0 for no effect and ±100 for the full control effect.

SMILES	KAT2A inh	PI4K2A inh	Pin1 inhibitor	PGK inhibitor	PI5P4Ka inh	GoLoco inh red
COc1cccc(Nc2nc(-c3sc(C)nc3C)cs2)c1	-14%	-5	-1%	-3%	1	/
N[C@H](C(=O)O)[C@H](O)C(=O)O	?	2	/	/	/	-11%
COC(=O)c1ccccc1NC(=O)c1ccc2nccnc2c1	-2%	-1	?	-5%	?	43%
Cc1nc(CSc2nsc(/C=C/N(C)C)c2C#N)cs1	-20%	0	?	4%	?	196%
CCOC(=O)[C@]12CCCC=C1N(Cc1cccc3ccccc13)C(=O)[C@H](CC(=O)NCc1ccc(C)o1)C2	/	-1	/	/	-19	/
Cc1cc(N)ccc1N1CCCC1	?	?	?	i	-72*	14µM*
N#C/C(=C(/O)COC(=O)CCc1ccc(S(=O)(=O)N2CCOCC2)cc1)c1nc2ccccc2[nH]1	-12%	-15	?	-4%	-52*	76%
CN1CCN(c2ncc3nc(-c4ccccc4)c(=O)n(-c4ccccc4)c3n2)CC1	22µM*	/	/	/	/	25%
COc1ccc(N=C2NC(=O)/C(=C\c3ccco3)S2)cc1	?	-11	?	-11%	-59*	10%
c1ccc(CSc2ncccc2-c2nc3ccccc3[nH]2)cc1	/	-2	/	/	/	/
Cc1ccc(N=Nc2c(O)[nH]c3ccc(F)cc23)cc1	6%	0	?	-3%	-1	2%
Cc1cc(C)c(Nc2ncnc3c2cnn3C)c(C)c1	-5%	-1	-15%	-1%	/	/
Cc1ccccc1-c1nn[nH]n1	0%	-1	0%	-6%	/	3%
O=C1C=C(N2CCOCC2)c2ccccc2C1=O	-9%	-75*	-22%	-22%	-8	/
O=C(CSc1nc2ccccc2c(=O)[nH]1)Nc1ccc(C(=O)O)cc1	-2%	5	-10%	-16%	-88*	-1%
CC1=C(C(=O)OCc2ccccc2)C(c2ccc(Br)cc2)NC(=O)N1CCCC(=O)O (stereo unspecified)	-23%	0	2%	-4%	-80*	/
C/C=C/C=C/C(=O)N1CC2(CC(c3cccc(NC(=O)CCCCC)c3)=NO2)C[C@H]1C(N)=O (stereo partly specified)	-5%	-14	5%	2%	-76*	-2%
NC(=O)CSc1nnc(COc2ccccc2)n1Cc1ccco1	-5%	-2	-1%	-7%	-2	1%
CN(C)CCCN(C(=O)c1cc2cc([N+](=O)[O-])ccc2s1)c1nc2cc3c(cc2s1)OCCO3	-11%	-7	?	0%	-69*	/
CN(CC(=O)Nc1ccccc1Cl)C(=O)CCNC(=O)Nc1ccccc1	2%	4	-1%	8%	0	/
O=C(O)c1ccc2c(c1)S(=O)(=O)c1cc(N3CCN(c4cnccn4)CC3)ccc1C2=O	/	-10	/	-11%	-67*	/
CCN1/C(=C2\OC(=S)N(C)C2=O)C=Cc2ccccc21	-1%	16	?	4%	-2	31%
CNC(=S)N/N=C/c1ccc(-c2ccc(C(=O)O)cc2)o1	0%	-26	1%	?	-62*	-16%
Cn1c(CNc2ccccc2)cc(=O)n(C)c1=O	-4%	-69*	-6%	2%	/	-2%
Oc1ccc(-c2csc(Nc3cccc4ccccc34)n2)cc1O	-18%	-5	3%	-4%	-55*	/
SMILES	KAT2A inh	PI4K2A inh	Pin1 inhibitor	PGK inhibitor	PI5P4Ka inh	GoLoco inh red
CCc1nnc(NS(=O)(=O)c2ccc(NS(=O)(=O)c3ccccc3[N+](=O)[O-])cc2)s1	2%	-3	?	-4%	-19	/
O=C(c1cc(=O)c2cc(Cl)ccc2o1)N1CCN(Cc2ccccc2)CC1	3%	10	-2%	-2%	-3	/
O=[N+]([O-])c1ccc2[nH]c(=S)sc2c1	/	3	-6%	-11%	-75*	/
O=[N+]([O-])c1ccc(N2CCN(S(=O)(=O)c3ccccc3)CC2)cc1NCc1ccco1	-6%	/	/	/	/	-7%
Cc1cc(N)ccc1-n1c(C)ccc1C	-5%	-6	0%	-5%	-22	-61%
C=CCNC(=O)CSc1nc2sccc2c(=O)n1-c1ccccc1	-11%	-7	?	-6%	-60*	/
CC1=NN(c2ccc(Cl)c(C(=O)O)c2)C(=O)C1	-1%	-29	?	-22%	-17	7%
CCOc1ccc(CNC(=O)c2cc3ccccn3n2)cc1OC	25%	-7	-6%	8%	/	/
CCCCCC(CC(=O)O)C(=O)O (stereo unspecified)	5%	/	/	/	/	-2%
Cc1cccc(C)c1Nc1n[nH]c(=S)s1	/	-3	/	7%	-73*	/
CN(C)S(=O)(=O)c1cc(NC(=O)COC(=O)/C=C/c2ccco2)ccc1Cl	-11%	-28	?	?	-71*	8%
COC(=O)c1ccc(NC(=O)COC(=O)CSc2nc(C)cc(C)n2)cc1	0.71µM*	-1	1%	3%	/	-1%
O=C(COC(=O)COc1ccc(Br)cc1)NCC1CCCO1 (stereo unspecified)	-2%	6	1%	-6%	-3	/
C=Cc1ccc(Cn2c(C(=O)O)c(CNCc3ccccc3)c3ccc(OC)cc32)cc1	32µM*	-12	0%	/	/	/
CCCCN(Cc1ccccc1)C(=O)C1CCCN(S(=O)(=O)c2cnc[nH]2)C1 (stereo unspecified)	-6%	-1	-2%	-2%	2	3%
COC(=O)Cc1[nH]n(-c2nc3ccccc3s2)c(=O)c1C(C)=O	5%	-53*	-14%	i	-21	19%
O=C(CCCN1C(=O)/C(=C\c2ccccc2)SC1=S)Nc1ccc(O)cc1C(=O)O	-4%	-10	-5%	i	-15	/
